Assay outcomes from PubChem.
AI-2 QS mod: Vibrio harveyi AI-2 quorum sensing modulation. 300,000 tested, 0.4% active. AID 2094. Vibrio harveyi JMH597 AI-2 luminescence/OD600 ratio, 9 h; hits give low values; strain lacks LuxN and CqsS sensors; 0 = neutral-control median. activity change, % at 7.5 µM; in the data active = activity change below about -75%, passing the limit was not always enough; inconclusive = no clear call, values can overlap the other calls;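 also: luminescence divided by OD600 gain over 9 h not by final OD600 alone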
sPLA2-III inh: Blocks human group III sPLA2 activity | inhibition, % at 12.2 µM | 370,000 tested, 0.56% active | QFRET BODIPY PC-A2 liposome hydrolysis, fluorescence;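 active = inhibition above mean plus 3 SD of compounds lying within the high and low control bounds, cut at about 19% in these data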;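 also: 0% = median of test compound wells and 100% = no enzyme DMSO wells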
Target sequence (Q9NZ20 whole entry, looked up): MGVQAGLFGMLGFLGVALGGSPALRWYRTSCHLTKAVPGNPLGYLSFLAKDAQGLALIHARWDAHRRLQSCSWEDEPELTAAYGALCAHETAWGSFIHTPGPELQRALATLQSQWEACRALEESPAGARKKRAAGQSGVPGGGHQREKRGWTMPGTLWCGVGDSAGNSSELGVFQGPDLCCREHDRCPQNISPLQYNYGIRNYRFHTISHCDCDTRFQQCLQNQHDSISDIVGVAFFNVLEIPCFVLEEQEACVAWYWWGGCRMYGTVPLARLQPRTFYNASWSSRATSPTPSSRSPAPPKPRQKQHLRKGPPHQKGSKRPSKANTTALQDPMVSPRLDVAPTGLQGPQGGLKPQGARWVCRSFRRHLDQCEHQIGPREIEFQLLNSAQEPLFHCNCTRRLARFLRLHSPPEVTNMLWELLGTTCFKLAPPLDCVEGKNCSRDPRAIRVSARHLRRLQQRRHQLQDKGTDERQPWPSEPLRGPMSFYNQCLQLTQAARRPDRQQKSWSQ
ARNT TACC3 PPI: disrupts binding between human ARNT and TACC3 | Q9Y6A5 | AlphaScreen His-ARNT PAS-B/GST-TACC3 binding, luminescence; TACC3 fragment carries E629A point mutation | inhibition, % at 9.99 µM | 390,000 tested, 0.66% active | AID 623870;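 active = mean inhibition of replicates at least 50% and at least half of replicates each reaching 50%; inconclusive = half or more replicates reach 50% but mean below 50%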;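 also: 0% = complete ARNT plus TACC3 wells and 100% = ARNT alone without TACC3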
Rin1 Abl inh: human Rin1-Abl interaction inhibition. inhibition, % at 7.35 µM. 360,000 tested, 0.4% active. P00519+Q13671. TR-FRET Rin1/Abl binding, biochemical; in the data active = inhibition above about 5%, passing the limit was not always enough
JMH597 growth: retest: blocks Vibrio harveyi JMH597 growth | growth inhibition, % at 7.5 µM | shares compounds with AI-2 QS mod | 750 tested, 1% active | OD600 absorbance, 9 h; lacks LuxN and CqsS sensors;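 active = every replicate shows growth inhibition above 50%; inconclusive = at least half, but not all, replicates pass that cutoff; inactive = fewer than half of replicates pass it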
BB721 lum counter: retest counter-screen: luminescence loss in constitutive-on quorum sensing strain BB721; shares compounds with AI-2 QS mod; Vibrio harveyi BB721 luminescence, 9 h; inhibition, % at 7.5 µM; 750 tested, 95% active; AID 2727;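 active = inhibition above about 80% in every replicate, not just on average, limit read from the data; inconclusive = at least half of replicates past the limit, but not all; inactive = fewer than half of replicates past the limit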
BB721 growth rt: retest: inhibitors of Vibrio harveyi BB721 growth; AID 2728; 750 tested, 3% active; shares compounds with AI-2 QS mod; OD600 absorbance, 9 h; growth inhibition, % at 7.5 µM;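 active = every replicate shows growth inhibition above 50%; inconclusive = at least half but not all replicates above 50% inhibition; inactive = under half of replicates above 50% inhibition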
AI-2 QS JMH597: Vibrio harveyi AI-2 signaling luminescence modulation – JMH597 strain, confirmation | shares compounds with AI-2 QS mod | Vibrio harveyi JMH597 AI-2 quorum sensing luminescence, 9 h; luxN and CqsS knockout, AI-2 only | inhibition, % at 7.5 µM | 750 tested, 97% active;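 active = every replicate shows more than 75% inhibition of signal versus neutral control wells; inconclusive = half to three quarters of replicates exceed 75% inhibition; inactive = fewer than half of replicates exceed 75% inhibition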
* marks the source's active call; other numbers are inactive results. In the library only some 1.5% were active in any assay of this set; here they are far more common.

COc1ccc(S(=O)(=O)c2nnn(-c3cccc(Cl)c3)c2N)cc1 was read as AI-2 QS mod inconclusive, sPLA2-III inh -10, ARNT TACC3 PPI -5, Rin1 Abl inh 0, JMH597 growth 1, BB721 lum counter 99*, BB721 growth rt -70 and AI-2 QS JMH597 100*.
`Cc1ccc(S(=O)(=O)Oc2ccc3c(c2)O/C(=C\c2cccnc2)C3=O)cc1` gave AI-2 QS mod 2, ARNT TACC3 PPI -8 and Rin1 Abl inh -2.
`CC1(c2ccccc2)NC(=O)N(CC(=O)Nc2cccc(C#N)c2)C1=O` (stereo not drawn) gave AI-2 QS mod -95*, sPLA2-III inh -5, ARNT TACC3 PPI -9, Rin1 Abl inh 3, JMH597 growth -21, BB721 lum counter 97*, BB721 growth rt -3 and AI-2 QS JMH597 98*.
Cc1ccc(OCC(=O)O/N=C(\N)c2cccnc2)cc1 was read as AI-2 QS mod -84*, sPLA2-III inh 6, ARNT TACC3 PPI -3, Rin1 Abl inh 0, JMH597 growth 8, BB721 lum counter 92*, BB721 growth rt 13 and AI-2 QS JMH597 95*.
Cc1ccc(OCCC(=O)Nc2ccc(F)c(F)c2)cc1 was read as AI-2 QS mod -86*, sPLA2-III inh -1, ARNT TACC3 PPI -3, Rin1 Abl inh 1, JMH597 growth 15, BB721 lum counter 94*, BB721 growth rt 11 and AI-2 QS JMH597 94*.
Screening O=S(=O)(N/N=C\C=C\c1ccccc1)c1ccc(Cl)cc1 returned AI-2 QS mod -94*, sPLA2-III inh -6, ARNT TACC3 PPI -3, Rin1 Abl inh -4, JMH597 growth 41, BB721 lum counter 99*, BB721 growth rt 27 and AI-2 QS JMH597 100*.
CCCC1(c2ccccc2)NC(=O)N(CC(=O)Nc2cc(OC)cc(OC)c2)C1=O (stereo not drawn) was read as AI-2 QS mod -81*, sPLA2-III inh -18, Rin1 Abl inh 2, JMH597 growth 7, BB721 lum counter inconclusive, BB721 growth rt -5 and AI-2 QS JMH597 85*.
`COC(=O)C1=CN(Cc2ccc(F)cc2)C=C(C(=O)OC)C1c1cc(OC)c(OC)c(OC)c1` gave AI-2 QS mod 10, sPLA2-III inh 0, ARNT TACC3 PPI -32 and Rin1 Abl inh 2.
Screening O=C(CNC(=O)c1ccncc1)N/N=C/c1ccc(Br)cc1 returned AI-2 QS mod inconclusive, sPLA2-III inh 0, ARNT TACC3 PPI 0, Rin1 Abl inh -1, JMH597 growth 3, BB721 lum counter 95*, BB721 growth rt 10 and AI-2 QS JMH597 94*.
C[C@H]1CN([C@@H](C)CO)C(=O)c2cccc(NS(C)(=O)=O)c2O[C@@H]1CN(C)Cc1ccc2c(c1)OCO2 was read as ARNT TACC3 PPI 0.
Screening C[C@@H]1CN([C@H](C)CO)C(=O)c2cc(NS(=O)(=O)c3cccs3)ccc2O[C@@H]1CN(C)CC1CC1 returned ARNT TACC3 PPI -8.
`Cc1ccc(/C=N/NC(=O)CNC(=O)c2cccs2)cc1` gave AI-2 QS mod -90*, sPLA2-III inh 4, ARNT TACC3 PPI 23, Rin1 Abl inh 2, JMH597 growth 2, BB721 lum counter 97*, BB721 growth rt 11 and AI-2 QS JMH597 97*.
Screening C[C@H](CO)N1C[C@H](C)[C@H](CN(C)C(=O)Cc2cccnc2)Oc2cc(C3=CCCCC3)ccc2S1(=O)=O returned ARNT TACC3 PPI 1.
Screening Cc1ccc(S(=O)(=O)N(C)C[C@@H]2OCCCC[C@H](C)Oc3ccc(NS(=O)(=O)c4cn(C)cn4)cc3C(=O)N([C@@H](C)CO)C[C@@H]2C)cc1 returned ARNT TACC3 PPI 6.
C=CCN=C1NC(c2ccc(Cl)cc2)C(C(=O)OC)=C(C)N1C (stereo not drawn) was read as sPLA2-III inh 2.
O=C(Nc1ccc2c(c1)OCO2)OCc1ccccc1 was read as AI-2 QS mod -93*, ARNT TACC3 PPI -9, Rin1 Abl inh 0, JMH597 growth -4, BB721 lum counter 98*, BB721 growth rt 18 and AI-2 QS JMH597 98*.
CN1CCN(C(=O)C[C@@H]2CC[C@@H]3[C@H](COC[C@H](O)CN3C(=O)c3ccc(F)cc3)O2)CC1 was read as ARNT TACC3 PPI 3.
`C[C@H]1CN([C@@H](C)CO)C(=O)CCCn2nncc2CO[C@H]1CN(C)Cc1ccc2cccnc2c1` gave ARNT TACC3 PPI 0.
For Cc1ccc(NCc2ccc(O)c3ncccc23)cc1 the results were AI-2 QS mod 7, sPLA2-III inh -6, ARNT TACC3 PPI 0 and Rin1 Abl inh 2.
Screening C[C@H](CO)N1C[C@H](C)[C@@H](CN(C)S(=O)(=O)c2ccc(Cl)cc2)OCCCC[C@H](C)Oc2ccc(NS(C)(=O)=O)cc2C1=O returned ARNT TACC3 PPI -4.
Screening COc1cc(NC(=O)CN2C(=O)NC(c3ccccc3)(c3ccccc3)C2=O)cc(OC)c1 returned AI-2 QS mod -89*, sPLA2-III inh -25, ARNT TACC3 PPI 3, Rin1 Abl inh 1, JMH597 growth 36, BB721 lum counter 22, BB721 growth rt 14 and AI-2 QS JMH597 44.
COc1ccccc1/C=C\C=N\n1c(C2CCCCC2)n[nH]c1=S was read as AI-2 QS mod inconclusive, sPLA2-III inh -12, ARNT TACC3 PPI 1, Rin1 Abl inh 2, JMH597 growth 24, BB721 lum counter 94*, BB721 growth rt 24 and AI-2 QS JMH597 97*.
Screening CCCCNC(=S)NNC(=O)c1c(Cl)c(C)nn1C returned AI-2 QS mod -2, sPLA2-III inh 5, ARNT TACC3 PPI -6 and Rin1 Abl inh -2.
For O=C(O)c1ccc(N/N=C/c2ccc3c(c2)OCO3)cc1 the results were AI-2 QS mod -85*, sPLA2-III inh -1, ARNT TACC3 PPI -3, Rin1 Abl inh 0, JMH597 growth 9, BB721 lum counter 98*, BB721 growth rt 39 and AI-2 QS JMH597 98*.
`CO[C@H]1CN(C)C(=O)c2ccc(NC(=O)NC(C)C)cc2OC[C@@H](C)N(C(=O)NC(C)C)C[C@H]1C` gave ARNT TACC3 PPI 22.
O=C(CSc1nnc(-c2ccc(S(=O)(=O)N3CCCC3)cc2)o1)NCc1ccco1 was read as AI-2 QS mod -83*, sPLA2-III inh -5, ARNT TACC3 PPI 1, Rin1 Abl inh 2, JMH597 growth 23, BB721 lum counter 84*, BB721 growth rt 19 and AI-2 QS JMH597 90*.
